Data published in the supplement of paper PMC10037445.
In all, about 2,900 compounds were measured (“IRF Lucia reporter activity, fold change vs agonist alone”: median about 0.9, highest 2% from about 2.8 on). The list comes from a sample in which the highest values are over-represented; it also holds similar structures and randomly drawn compounds.

Tests used:
[1] = system: RAW-Dual; assay: IRF Lucia reporter activity, fold change vs agonist alone; higher = enhanced IRF activity; settings: library stock concentration (final ~1000-fold dilution): 10 mM, agonist: MPLA (TLR4) […]
How it was run: (§1)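 Library stock was pin-tooled at 50 nL into 384-well plates of RAW-Dual macrophages (50,000 cells/well, DMEM), followed 1 h later by a PRR agonist, and the cells were kept at 37 °C, 5% CO2. Supernatant collected after 20 hours was read for IRF by QuantiLuc luminescence and for NF-κB by QuantiBlue absorbance at 620 nm. Reporter activity is fold change over agonist-alone wells, and a well counted as cytotoxic when its IncuCyte confluency was below 70% of agonist controls in both mask sets.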

[2] = system: RAW-Dual; assay: IRF Lucia reporter activity, fold change vs agonist alone; cytotoxicity flag (confluency mask): not cytotoxic; higher = enhanced IRF activity
How it was run: as §1

[3] = system: RAW-Dual; assay: IRF Lucia reporter activity, fold change vs agonist alone; cytotoxicity flag (confluency mask): cytotoxic (confluency <70% of control); higher = enhanced IRF activity
How it was run: as §1

[4] = cytotoxicity flag (confluency mask): not cytotoxic
[5] = agonist: 3'3'-cGAMP (STING) 10 ug/mL

Which “IRF Lucia reporter activity” value [1, 4] does the source give for `COc1nc2ccc(Br)cc2cc1C(c1ccccc1)C(O)(CCN(C)C)c1cccc2ccccc12.O=C(O)/C=C/C(=O)O` (centres undefined) here?
Its value is 0.751.

Which “IRF Lucia reporter activity” value [1, 4] does the source give for `CC(=O)Nc1ccc(C(=O)Nc2ccccc2N)cc1` here?
The value was 0.418.

How did the “IRF Lucia reporter activity” value [1, 4] turn out when `Cc1cc(Nc2ccc(NC(=O)c3ccc(Nc4ccnc5ccccc45)cc3)cc2)nc(N)n1` was run?
Its value is 3.15.

How did the “IRF Lucia reporter activity” value [2, 5] turn out when `Cc1cc(Nc2ccc(NC(=O)c3ccc(Nc4ccnc5ccccc45)cc3)cc2)nc(N)n1` (library stock concentration (final ~1000-fold dilution): 10 mM) was run?
Its value is 1.65.

What about the “IRF Lucia reporter activity” value ([2]; agonist: LPS (TLR4) 0.1 ug/mL) of the same compound?
Its value is 2.84.

Which “IRF Lucia reporter activity” value [2, 5] does the source give for `CC(=O)Nc1ccc(C(=O)Nc2ccccc2N)cc1` (library stock concentration (final ~1000-fold dilution): 10 mM) here?
Its value is 0.557.

And the “IRF Lucia reporter activity” value ([2]; agonist: LPS (TLR4) 0.1 ug/mL)?
The value was 0.424.

With `CNCc1ccc(C)c(NC(=O)c2ccc(Nc3nc(-c4ccccc4)c4ccccc4n3)cc2)c1` as the compound, how does the “IRF Lucia reporter activity” value [1, 4] read?
Its value is 1.01.

With `CNCc1ccc(C)c(NC(=O)c2ccc(Nc3nc(-c4ccccc4)c4ccccc4n3)cc2)c1` (library stock concentration (final ~1000-fold dilution): 10 mM) as the compound, how does the “IRF Lucia reporter activity” value [2, 5] read?
The value was 0.995.

What about the “IRF Lucia reporter activity” value ([2]; agonist: LPS (TLR4) 0.1 ug/mL) of the same compound?
Its value is 1.04.

Which “IRF Lucia reporter activity” value ([1]; cytotoxicity flag (confluency mask): cytotoxic (confluency <70% of control)) does the source give for `CCN(CC)CCCC(C)Nc1c2ccc(Cl)cc2nc2ccc(OC)cc12.Cl.Cl` (centres undefined) here?
The value was 0.84.

What does the source list for `CCN(CC)CCCC(C)Nc1c2ccc(Cl)cc2nc2ccc(OC)cc12.Cl.Cl` (centres undefined) (library stock concentration (final ~1000-fold dilution): 10 mM)?
IRF Lucia reporter activity [3, 5]: 0.643; IRF Lucia reporter activity ([3]; agonist: LPS (TLR4) 0.1 ug/mL): 0.0599

For `CC(=O)Oc1cc(C(F)(F)F)ccc1C(=O)O`, which “IRF Lucia reporter activity” value [1, 4] is on record?
The value was 1.04.

What does the source list for `CC(=O)Oc1cc(C(F)(F)F)ccc1C(=O)O` (library stock concentration (final ~1000-fold dilution): 10 mM)?
IRF Lucia reporter activity [2, 5]: 1.03; IRF Lucia reporter activity ([2]; agonist: LPS (TLR4) 0.1 ug/mL): 0.337

How did the “IRF Lucia reporter activity” value [1, 4] turn out when `Cc1oncc1C(=O)Nc1ccc(C(F)(F)F)cc1` was run?
The value was 1.62.

Which “IRF Lucia reporter activity” value [2, 5] does the source give for `Cc1oncc1C(=O)Nc1ccc(C(F)(F)F)cc1` (library stock concentration (final ~1000-fold dilution): 10 mM) here?
Its value is 1.08.

And the “IRF Lucia reporter activity” value ([2]; agonist: LPS (TLR4) 0.1 ug/mL)?
The value was 1.39.

`C/C(O)=C(\C#N)C(=O)Nc1ccc(C(F)(F)F)cc1` was tested. Which “IRF Lucia reporter activity” value [1, 4] did it give?
The value was 1.97.

Which “IRF Lucia reporter activity” value [2, 5] does the source give for `C/C(O)=C(\C#N)C(=O)Nc1ccc(C(F)(F)F)cc1` (library stock concentration (final ~1000-fold dilution): 10 mM) here?
Its value is 1.69.

What about the “IRF Lucia reporter activity” value ([2]; agonist: LPS (TLR4) 0.1 ug/mL) of the same compound?
The value was 3.04.

With `CC1CCC2C(C)C(OC(=O)CCC(=O)O)OC3OC4(C)CCC1C32OO4` (centres undefined) (library stock concentration (final ~1000-fold dilution): 10 mM) as the compound, how does the “IRF Lucia reporter activity” value [2, 5] read?
The value was 0.638.

What about the “IRF Lucia reporter activity” value ([2]; agonist: LPS (TLR4) 0.1 ug/mL) of the same compound?
The value was 0.706.

Which “IRF Lucia reporter activity” value [1, 4] does the source give for `CC1CCC2C(C)C(OC(=O)CCC(=O)O)OC3OC4(C)CCC1C32OO4` (centres undefined) here?
The value was 0.737.

For `COc1ccc(CCc2nc3cc(-c4c(C)noc4C)ccc3n2CC(C)N2CCOCC2)cc1Cl` (centres undefined), which “IRF Lucia reporter activity” value [1, 4] is on record?
Its value is 0.203.

Which “IRF Lucia reporter activity” value [2, 5] does the source give for `COc1ccc(CCc2nc3cc(-c4c(C)noc4C)ccc3n2CC(C)N2CCOCC2)cc1Cl` (centres undefined) (library stock concentration (final ~1000-fold dilution): 10 mM) here?
Its value is 0.452.

And the “IRF Lucia reporter activity” value ([2]; agonist: LPS (TLR4) 0.1 ug/mL)?
Its value is 0.421.

How did the “IRF Lucia reporter activity” value [1, 4] turn out when `COC1=CC(c2cc3ccccc3[nH]2)=N/C1=C\c1[nH]c(C)cc1C.CS(=O)(=O)O` was run?
The value was 5.45.

What does the source list for `Cc1cc(C)c(/C=C2\C(=O)Nc3ccccc32)[nH]1` (library stock concentration (final ~1000-fold dilution): 10 mM)?
IRF Lucia reporter activity [2, 5]: 0.77; IRF Lucia reporter activity ([2]; agonist: LPS (TLR4) 0.1 ug/mL): 0.578

For `COC1=CC(c2cc3ccccc3[nH]2)=N/C1=C\c1[nH]c(C)cc1C.CS(=O)(=O)O` (library stock concentration (final ~1000-fold dilution): 10 mM), which “IRF Lucia reporter activity” value [2, 5] is on record?
The value was 0.38.

What about the “IRF Lucia reporter activity” value ([2]; agonist: LPS (TLR4) 0.1 ug/mL) of the same compound?
Its value is 3.87.

With `Cc1cc(C)c(/C=C2\C(=O)Nc3ccccc32)[nH]1` as the compound, how does the “IRF Lucia reporter activity” value [1, 4] read?
The value was 0.781.

Which “IRF Lucia reporter activity” value [2, 5] does the source give for `O=C(c1cc(-c2cc3c(cc2C(=O)N2Cc4ccccc4CC2CN2CCOCC2)OCO3)n2c1CCCC2)N(c1ccccc1)c1ccc(O)cc1` (centres undefined) (library stock concentration (final ~1000-fold dilution): 10 mM) here?
The value was 0.268.

And the “IRF Lucia reporter activity” value ([2]; agonist: LPS (TLR4) 0.1 ug/mL)?
The value was 0.935.

How did the “IRF Lucia reporter activity” value [2, 5] turn out when `Oc1cc(O)c2c(c1)OC(c1ccc(O)c(O)c1)C(O)[C@H]2c1c(O)cc(O)c2c1OC(c1ccc(O)c(O)c1)C(O)C2` (some centres undefined) (library stock concentration (final ~1000-fold dilution): 10 mM) was run?
Its value is 0.867.

What about the “IRF Lucia reporter activity” value ([2]; agonist: LPS (TLR4) 0.1 ug/mL) of the same compound?
The value was 1.27.

`CC(C)N1CCN(Cc2cnc(-c3cc(-c4cccc5[nH]ccc45)cc4[nH]ncc34)o2)CC1` (library stock concentration (final ~1000-fold dilution): 10 mM) was tested. Which “IRF Lucia reporter activity” value [2, 5] did it give?
Its value is 0.609.

What about the “IRF Lucia reporter activity” value ([2]; agonist: LPS (TLR4) 0.1 ug/mL) of the same compound?
The value was 1.42.

Which results are given for `COc1ncc(-c2cc(-c3ncc(CN4CC(C)OC(C)C4)o3)c3cn[nH]c3c2)cc1NS(C)(=O)=O` (centres undefined) (library stock concentration (final ~1000-fold dilution): 10 mM)?
IRF Lucia reporter activity [3, 5]: 0.865; IRF Lucia reporter activity ([3]; agonist: LPS (TLR4) 0.1 ug/mL): 4.5

`CN1CCN(C(=O)c2ccc(-c3ccc4c(C=O)c(O)ccc4c3)s2)CC1` (library stock concentration (final ~1000-fold dilution): 10 mM) was tested. Which “IRF Lucia reporter activity” value [2, 5] did it give?
The value was 0.228.

What about the “IRF Lucia reporter activity” value ([2]; agonist: LPS (TLR4) 0.1 ug/mL) of the same compound?
The value was 0.45.
